LASV entry inh = qHTS for Inhibitors of binding or entry into cells for Lassa Virus; Lassa virus pseudotyped entry inhibition, cell-based qHTS; Potency, µM (highest dose often 49.2 µM), inactives show at the highest dose activity change, negative = inhibition, most hits filed as inhibitors; 18,000 tested, 4.1% active
Marburg entry = qHTS for Inhibitors of binding or entry into cells for Marburg Virus. Potency, µM (doses to about 49.2 µM), for inactives: at the top dose activity change, negative = inhibition, actives largely listed as inhibitors. 18,000 tested, 6.5% active. Marburg virus pseudotype entry/binding inhibition, cell-based
Numbers without * were called inactive; u = inconclusive; x = not tested or not shown; ! = not active in a repeat; [ ] = another dose, or the depositor's remark. An excerpt weighted towards active compounds, which were near 7.1% of everything screened. The call rests on the fitted dose curve; tested in HEK293 cells. On the % scale 0 is the no-effect control and ±100 the full control effect; potency means the concentration at half of the fitted maximal effect.

SMILES	LASV entry inh	Marburg entry
CC[N+]1(C)[C@@H]2CC[C@H]1CC(OC(=O)[C@H]1CC[C@@](C(=O)OC3C[C@H]4CC[C@@H](C3)[N+]4(C)CC)(c3ccccc3)c3ccccc31)C2 (some centres not stated)	-2%[17.8 µM]	-7%[17.8 µM]
CCOC(=O)OC[C@H]1O[C@H](C#Cc2ccc(F)cc2F)C=C[C@H]1OC(=O)OCC	1%[8.59 µM]	-15%[8.59 µM]
C[C@@H]1N[S+](=O)([O-])c2c(F)cccc2O[C@H]1c1ccccc1	2%	10%
C[C@@H]1C=CCC(=O)N[C@@H](c2cccc(Br)c2)[C@H](C)C=CCC(=O)N[C@@H]1c1cccc(Br)c1	-6%[8.59 µM]	u
CC(C)C[C@H](CO)NS(=O)(=O)c1cccc(Cl)c1F	6%	85%
O=[N+]([O-])c1ccc(/C=N\O)o1	-2%	16%
CC1(C)N=C(N)N=C(N)N1c1ccc(Cl)cc1	11µM*	7.1µM*
COP(=S)(OC)Oc1ccc(S(N)(=O)=O)cc1	-18%	-5%
CCC(C)(C)c1ccc(O)cc1	-2%	13%
C=CCOC(=O)N[C@H](C(C(=O)OC)=C(C)NCc1ccccc1)c1ccc2c(c1)OCO2	-12%[8.59 µM]	u
CC(C)(C)NC[C@H](O)COc1cccc2[nH]c(C#N)cc12	-3%	-13%
COc1ccc(CCN(C)CCCOc2ccc(S(=O)(=O)c3[nH]c4ccccc4c3C(C)C)cc2)cc1OC	14µM*	4µM*
Cc1cc(C)cc(C(=O)OC2C[C@H]3CC[C@@H](C2)N3C)c1 (some centres not stated)	u	11µM*
CCN1C(=NCc2cccc(C(F)(F)F)c2)NC(c2cccs2)C(C(=O)OC)=C1C (configuration not stated)	-7%[8.59 µM]	u
COC(=O)C1=C(C)NC(C)=C(C(=O)NCCCN2CCC(c3ccccc3)(c3ccccc3)CC2)C1c1ccc([N+](=O)[O-])cc1 (configuration not stated)	u	3.2µM*
CC(C)c1c(O)ccc2c1CCC1[C@@](C)(CO)CCC[C@@]21C (some centres not stated)	u	-8%
CCN1C(=S)NC(c2cccc(F)c2)C(C(=O)OC)=C1C (configuration not stated)	7%[8.59 µM]	20%[8.59 µM]
CO[C@@H]1[C@@H](O[C@@H]2O[C@H](C)[C@@H](O[C@H]3C[C@@](C)(O)[C@@H](OC(=O)CC(C)C)[C@H](C)O3)[C@H](N(C)C)[C@H]2O)[C@@H](CC=O)C[C@@H](C)C(=O)/C=C/C2OC2C[C@@H](C)OC(=O)C[C@H]1OC(C)=O (some centres not stated)	u	13µM*
CCOC(=O)[C@H](CCc1ccccc1)N[C@H]1CCc2ccccc2N(CC(=O)O)C1=O	4%	14µM*!
C=C1C[C@H]2[C@@H]3C=C(C)C4=CC(=O)CC[C@]4(C)[C@H]3CC[C@]2(C)[C@@]1(OC(C)=O)C(C)=O	u	13µM*!
COc1ccc2c3c(c(=O)oc2c1)[C@H]1O[C@](CCCCN2C(=O)c4ccccc4C2=O)(Cc2cc(OC)c(OC)cc21)O3	9%[8.59 µM]	u
CC(=O)O[C@@H]1[C@@H](O)C2OC3C=C(C)C(=O)[C@@H](O)[C@]3(CO)C1(C)C21CO1 (some centres not stated)	0.56µM*	0.35µM*
COC(=O)C1(C)C2CC(C)C(c3ccccc32)N1C(=O)C(F)(F)F (configuration not stated)	x	-9%[8.59 µM]
CN(C)CCC1(c2ccc(Cl)cc2)Cc2ccccc2C(=O)O1 (configuration not stated)	-15%	35µM*
NCCc1ccc(O)cc1	u	12%
SMILES	LASV entry inh	Marburg entry
O=C(NCCCN1CCCCCC1)C(c1ccccc1)C1CCCCC1 (configuration not stated)	u	10µM*
CCOC(=O)NN=C1C[C@@H](O)[C@@H](O)[C@@H]2[C@H]3C(=O)N([C@@H](C)c4ccccc4)C(=O)[C@@H]3CC[C@@H]12	-24%[8.59 µM]	-22%[8.59 µM]
COC(=O)Nc1nc2ccc(Oc3ccc(NC(=O)Nc4cc(C(F)(F)F)ccc4F)cc3)cc2s1	6%	u
Oc1cccc(-c2nc(-c3ccccc3)[nH]c2-c2ccncc2)c1	x	7.9µM*
CCOC(=O)CN1C(=O)[C@]2(OC[C@@H]3Cc4ccccc4[C@H]3C=C2C)c2ccccc21	1%[8.59 µM]	-22%[8.59 µM]
CCCCCCN1C[C@@H](O)[C@H](n2cc(C3CC3)nn2)C[C@H]1c1ccc(OC)cc1	-8%	-22%
CSc1ccc2c(c1)C(N1CCN(C)CC1)Cc1ccccc1S2 (configuration not stated)	22µM*!	6.3µM*
COC(=O)CC=C[C@@H](C)[C@@H](C=NOCC[C@@H]1C=C[C@H](OC(C)=O)[C@@H](COC(C)=O)O1)NS(=O)(=O)c1ccc(C)cc1	-19%[8.59 µM]	53%[8.59 µM]
CN(C)CCCn1cc(C2=C(c3c[nH]c4ccccc34)C(=O)NC2=O)c2ccccc21	u	7.1µM*
CN1CC(O)C2=CC(=O)C(=O)C=C21 (configuration not stated)	1%	8.9µM*
CC(C)C[C@H](NC(=O)[C@@H](O)[C@H](N)Cc1ccccc1)C(=O)O	u	-10%
CCOC(=O)CN1C(=O)NC(c2cccc(C(F)(F)F)c2)C(C(C)=O)=C1C (configuration not stated)	7%[8.59 µM]	31%[8.59 µM]
CCCCOC(=O)c1ccc(N)cc1	u	5%
CN(C)[C@@H]1C(=O)C(C(N)=O)=C(O)[C@@]2(O)C(=O)C3=C(O)c4c(O)cccc4[C@@](C)(O)[C@H]3[C@H](O)[C@@H]12	-23%	u
COc1ccc(-c2nc3cc(C)ccc3cc2CN(C(=O)c2ccco2)C2CC2)cc1OC	-24%	-7%
Cn1cc(C=C2C(=O)Nc3cccnc32)c2ccccc21	-23%	10%
CCC12C=C(C=Cc3ccccc3)C(CC)(C1)C(c1ccccc1)CC2=O (configuration not stated)	-22%[8.59 µM]	13%[8.59 µM]
O=C(NCC1Cc2cccc(-c3cnccn3)c2O1)c1ccc(F)c(Cl)c1 (configuration not stated)	2%	11µM*
CC(=O)Oc1cc(-c2coc3cc(OC(C)=O)c(OC(C)=O)c(OC(C)=O)c3c2=O)cc(OC(C)=O)c1OC(C)=O	-5%	14µM*
Cc1ccc(S(=O)(=O)/C=C\C#N)cc1	16µM*	10µM*
CC/C(=C(/CC)c1ccc(O)cc1)c1ccc(O)cc1	3.5µM*	u
CC[N+](CC)(CC)CCC(O)(c1ccccc1)C1CCCCC1 (configuration not stated)	-10%[17.8 µM]	5%[17.8 µM]
CSC[C@H]1CN(C2CCCCC2)C(=O)[C@H]1CC(=O)Nc1ccccc1	13%	15%
COc1ccc(CN2CCN(C(c3ccc(F)cc3)c3ccc(F)cc3)CC2)c(OC)c1OC	22µM*	10µM*
CC1=CC[C@@H](COc2ccccc2)O[C@@]2(C1)C(=O)N(Cc1ccc(F)cc1)c1ccccc12	-11%[8.59 µM]	-2%[8.59 µM]
CCN1C(=NCc2ccco2)N[C@@H](c2ccccc2)[C@H](C(=O)OC)[C@H]1C	-22%[8.59 µM]	13%[8.59 µM]
Cc1c(C(=O)NCCN2CCC(c3ccccc3)CC2)cnn1-c1nccc(-c2cccs2)n1	-26%	13µM*
CC(C)=CCN1C(=O)[C@]2(O[C@H](COc3ccccc3)CC3=C2CCC3)c2ccccc21	-9%[8.59 µM]	-5%[8.59 µM]
O=[S+]1([O-])N[C@@H]2Cc3ccccc3[C@@H]2Oc2cc(Br)ccc21	-16%	-15%

Source: PubChem (National Center for Advancing Translational Sciences (NCATS))
